{"source": "paper PMC6792352", "about": "“Limited Chemical Structural Diversity Found to Modulate Thyroid Hormone Receptor in the Tox21 Chemical Library” (Environmental Health Perspectives, 2019)", "note": "Structures can show the parent of a compound that is named as a salt."}
{"test_system": "thyroid hormone receptor (endogenous TRα and TRβ)", "design": "species or system GH3-TRE-Luc (rat pituitary); GH3-TRE-Luc luciferase reporter, antagonist mode against 1 nM T3, loss of signal, qHTS", "conditions": "read-out: Average AC50 (uM) GH3-TRE-Antag, antagonist mode, 1 nM T3, no GH3 cytotoxicity hit", "units": {"AC50": "µM"}}
{"smiles": "Oc1ccc2ccc3cccc4ccc1c2c34", "note": "[1-Hydroxypyrene]", "AC50": 55.7}
{"smiles": "CCC(=O)Nc1ccc(Cl)c(Cl)c1", "note": "[Propanil]", "AC50": 92.4}
{"smiles": "CC1CC(OC(=O)C(O)c2ccccc2)CC(C)(C)C1", "note": "(stereo not drawn) [Cyclandelate]", "AC50": 44.8}
{"smiles": "C=CCCCCCCCCC(=O)O", "note": "[10-Undecenoic acid]", "AC50": 43.6}
{"smiles": "CCCN(CCC)C(=O)Cc1c(-c2ccc(Cl)cc2)nc2ccc(Cl)cn12", "note": "[Alpidem]", "AC50": 25.1}
{"smiles": "O=C1OC2(c3ccc(O)cc3Oc3cc(O)ccc32)c2ccccc21", "note": "[Fluorescein]", "AC50": "> 50"}
{"smiles": "Cc1cccc(N(C)C(=S)Oc2ccc3ccccc3c2)c1", "note": "[Tolnaftate]", "AC50": "> 20"}
{"smiles": "O=C(N[C@H]1N=C(c2ccccc2F)c2cccc3c2N(CC3)C1=O)c1cc2ccccc2[nH]1", "note": "[Pranazepide]", "AC50": 12.1}
{"smiles": "CN(CC(=O)N1CCOCC1)Cc1c(Cl)cccc1NC(=O)c1ccccc1", "note": "[Fominoben hydrochloride]", "AC50": "> 50"}
{"smiles": "CC(=O)O[C@H]1CC[C@@]2(C)C(=CC[C@@H]3[C@@H]2CC[C@]2(C)C(c4cccnc4)=CC[C@@H]32)C1", "note": "[Abiraterone acetate]", "AC50": 50}
{"smiles": "COc1ccccc1NC(=O)c1cc2ccccc2cc1O", "note": "[3-Hydroxy-2-naphthoic o-anisidide]", "AC50": 10.4}
{"smiles": "CCCCNc1c(C(=O)OCC)c(C)nc2c1cnn2CC", "note": "[Tracazolate hydrochloride]", "AC50": 42.6}
{"smiles": "CCCCOC(=O)c1ccc(N)cc1", "note": "[Butyl 4-aminobenzoate]", "AC50": 21.8}
{"smiles": "CO/C=C(/C(=O)OC)c1ccccc1COc1cccc(C(F)(F)F)n1", "note": "[Picoxystrobin]", "AC50": 0.276}
{"smiles": "O=C(Nc1ccc(Cl)c(Cl)c1)C1CC1", "note": "[Cypromid]", "AC50": 45.8}
{"smiles": "CN1[C@@H](CC(=O)c2ccccc2)CCC[C@H]1C[C@H](O)c1ccccc1", "note": "[Lobeline]", "AC50": 29.3}
{"smiles": "CC1=C(C)S(=O)(=O)CCS1(=O)=O", "note": "[Dimethipin]", "AC50": 86.8}
{"smiles": "Oc1ccc2c(c1)OCO2", "note": "[Sesamol]", "AC50": "> 90"}
{"smiles": "CSC1=N[C@@](C)(c2ccccc2)C(=O)N1Nc1ccccc1", "note": "[Fenamidone]", "AC50": 6.3}
{"smiles": "CCCCNc1ccc(C(=O)OCCN(C)C)cc1", "note": "[Tetracaine hydrochloride]", "AC50": 11.2}
{"smiles": "Oc1ccccc1/C=N/Cc1ccccc1", "note": "[Norletimol]", "AC50": "> 50"}
{"smiles": "CC(=O)C(Cl)C(=O)N(C)C", "note": "(stereo not drawn) [2-Chloro-N,N-dimethyl-3-oxobutanamide]", "AC50": 90.4}
{"smiles": "NCCNCCN", "note": "[Diethylenetriamine]", "AC50": 18}
{"smiles": "CCOC1O[C@H]([C@@H](COCc2ccccc2)OCc2ccccc2)[C@H](OCc2ccccc2)[C@H]1O", "note": "(stereo partly drawn) [Tribenoside]", "AC50": 11.1}
{"smiles": "O=C(c1ccc(O)cc1)c1ccc(Cl)cc1", "note": "[4-Hydroxy-4'-chlorobenzophenone]", "AC50": 86.9}
{"smiles": "Oc1cc(Cl)cc(Cl)c1Cl", "note": "[2,3,5-Trichlorophenol]", "AC50": 57}
{"smiles": "CC(=O)O[C@]1(C(C)=O)CC[C@H]2[C@@H]3C[C@H](C)C4=CC(=O)CC[C@]4(C)[C@H]3CC[C@@]21C", "note": "[Medroxyprogesterone acetate]", "AC50": 28}
{"smiles": "OCCCCCCCCCCCCBr", "note": "[12-Bromo-1-dodecanol]", "AC50": 85.6}
{"smiles": "COC(C)(C)CCCC(C)C/C=C/C(C)=C/C(=O)OC(C)C", "note": "(stereo not drawn) [Methoprene]", "AC50": 43.4}
{"smiles": "CC/C=C\\CC/C=C/C=O", "note": "[trans-2,cis-6-Nonadienal]", "AC50": 69.9}
{"smiles": "CC1=CC(C)(C)Nc2ccccc21", "note": "[1,2-Dihydro-2,2,4-trimethylquinoline, polymer]", "AC50": 28}
{"smiles": "O=C(C[C@H]1NCCC[C@@H]1O)Cn1cnc2cc(Br)c(Cl)cc2c1=O", "note": "(racemic) [Halofuginone hydrochloride]", "AC50": 46.9}
{"smiles": "CCCCCC[C@@H](O)C/C=C\\CCCCCCCC(=O)O", "note": "[Potassium ricinoleate]", "AC50": 31.8}
{"smiles": "CCOc1cc([N+](=O)[O-])c(OCC)cc1N1CCOCC1", "note": "[4-(2,5-Diethoxy-4-nitrophenyl)morpholine]", "AC50": 28.4}
{"smiles": "CSc1nc(NC2CC2)nc(NC(C)(C)C)n1", "note": "[Cybutryne]", "AC50": 67.1}
{"smiles": "Clc1ccc(C2(Cn3cncn3)CC(Br)CO2)c(Cl)c1", "note": "(stereo not drawn) [Bromuconazole]", "AC50": 72.5}
{"smiles": "Sc1ccccc1", "note": "[Benzenethiol]", "AC50": 44.5}
{"smiles": "Cc1nc(-c2ccc(OCC(C)C)c(C#N)c2)sc1C(=O)O", "note": "[Febuxostat]", "AC50": 17.9}
{"smiles": "CC(=O)[C@@]1(O)CC[C@H]2[C@@H]3C=C(Cl)C4=CC(=O)CC[C@]4(C)[C@H]3CC[C@@]21C", "note": "[Chlormadinone]", "AC50": 30.7}
